DAX1 inh-1: DAX1 (NR0B1) inhibitors, primary screen, cell-based, HEK293, Gal4-DAX1, luciferase luminescence. Nuclear receptor subfamily 0 group B member 1 (Homo sapiens), P51843. AID 504766, 2011. inhibition, % at 6.75 µM. 340,000 tested, 0.99% active. HEK293 Gal4-DAX1 luciferase reporter;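 active means inhibition above the mean over all tested compounds plus 3 SD, cut at about 4.2% in these data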;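 further: 0% = DAX1-transfected cells with DMSO and 100% = empty-vector control cells with DMSO; inhibition shows as a rise in luminescence from relieved DAX1 repression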
Target sequence (P51843 207-470 limits assumed): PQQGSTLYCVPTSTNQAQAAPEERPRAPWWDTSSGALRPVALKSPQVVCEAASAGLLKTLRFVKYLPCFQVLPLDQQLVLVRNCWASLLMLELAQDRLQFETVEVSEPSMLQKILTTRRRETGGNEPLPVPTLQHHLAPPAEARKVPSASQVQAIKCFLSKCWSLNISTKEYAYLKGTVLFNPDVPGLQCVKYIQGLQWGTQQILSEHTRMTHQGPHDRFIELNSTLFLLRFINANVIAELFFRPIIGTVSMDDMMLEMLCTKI
ssDAF-12 act: S. stercoralis DAF-12 nuclear receptor activators, primary screen, cell-based, luminescence, HEK293, GRIP1 co-expression, lit1-tk-luc; Nuclear hormone receptor DAF-12 (Strongyloides stercoralis); HEK293 ssDAF-12/GRIP1 lit1-tk-luc reporter; % of 3 µM dafachronic acid response; activation, % at 6.8 µM; 370,000 tested, 1% active; AID 652126, 2013;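 active means activation above the mean over all tested compounds plus 3 SD, cut at about 0.9% in these data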;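 further: 0% = DMSO-only wells and 100% = 3 µM delta7-dafachronic acid wells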
hcDAF12 agonist: H. contortus DAF-12 nuclear receptor activators, primary screen, cell-based, luminescence, HEK293, lit1-tk-luc reporter. HEK293 hcDAF-12 lit1-tk-luc reporter; 0% DMSO, 100% Δ7-dafachronic acid. activation, % at 6.8 µM. 370,000 tested, 1.4% active. AID 652067, 2013;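 active means activation above the mean of all tested compounds plus 3 SD, cut at about 5.5% in these data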;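 further: 100% = response to 3 µM Δ7-dafachronic acid high control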
DAX1 inh-2: DAX1 (NR0B1) inhibitors on StAR promoter, primary screen, cell-based, luminescence, SF-1 (NR5A1), full-length DAX-1. HEK293T StAR-luciferase reporter, SF-1/DAX-1 repression relief. inhibition, % at 6.8 µM. 370,000 tested, 1.1% active. AID 652010, 2013;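 active means inhibition above the mean over all tested compounds plus 3 SD, cut at about 3.6% in these data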;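 further: 0% = DAX-1 cells with DMSO and 100% = cells lacking DAX-1 with DMSO; higher inhibition means more luminescence from relief of DAX-1 repression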
hgDAF-12 ag: H. glycines DAF-12 receptor agonists, primary screen, cell-based, luminescence, HEK293, GAL4 fusion, UAS-luciferase; Nuclear hormone receptor DAF-12 (Heterodera glycines), GAL4 fusion; HEK293 GAL4-hgDAF12 UAS-luciferase reporter, agonist luminescence; normalized to butyrate control; activation, % at 6.8 µM; 370,000 tested, 1.8% active; AID 687014, 2013;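 active means activation above a cutoff set at the mean of all screened compounds plus 3 SD, cut at about 10% in these data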;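 further: 0% = DMSO wells and 100% = sodium butyrate wells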
Active calls of the source: *. Only some compounds are listed: those with a hit (about 4.1% of all), similar ones and a draw of the others.

Screening Cc1ccc(-c2nc3c4ccccc4ccn3c2Cc2ccsc2)cc1 returned ssDAF-12 act 1.4*, hcDAF12 agonist 4, DAX1 inh-2 0 and hgDAF-12 ag 9.
Screening CCCCCC[C@@H](CN(CCCC)S(C)(=O)=O)c1ccccc1 returned ssDAF-12 act -1, hcDAF12 agonist -2, DAX1 inh-2 -2 and hgDAF-12 ag 2.
For N=c1oc2ccc(Cl)cc2cc1C(=O)Nc1ccc(F)cc1 the results were DAX1 inh-1 5.5*, ssDAF-12 act 0, hcDAF12 agonist 4, DAX1 inh-2 1 and hgDAF-12 ag 5.
Clc1ccc(-c2cn(-c3nc4ccccc4s3)nn2)cc1 was read as ssDAF-12 act 0, hcDAF12 agonist 5.7*, DAX1 inh-2 1 and hgDAF-12 ag 2.
For CCSc1nnc(NC(=O)C2CCCCC2C(=O)O)s1 (centres undefined) the results were DAX1 inh-1 -1, ssDAF-12 act -1, hcDAF12 agonist 0, DAX1 inh-2 0 and hgDAF-12 ag -2.
For COc1ccccc1-c1nnc(SCC(=O)Nc2cccnc2Cl)n1C the results were DAX1 inh-1 0, ssDAF-12 act 0.9*, hcDAF12 agonist 4, DAX1 inh-2 1 and hgDAF-12 ag 0.
Screening O=C(O)c1cc(-c2cc3ccccc3o2)nn1-c1ccccc1 returned DAX1 inh-1 1, ssDAF-12 act 2.5*, hcDAF12 agonist 5.8*, DAX1 inh-2 0 and hgDAF-12 ag 2.
Cn1c(=O)[nH]c(=O)c2c1nc(Br)n2C/C=N/Nc1ccccc1 was read as DAX1 inh-1 1, ssDAF-12 act 0, hcDAF12 agonist 0, DAX1 inh-2 3.7* and hgDAF-12 ag -2.
Screening CCCOc1cccc(C(=O)Nc2ccc(Br)cc2F)c1 returned DAX1 inh-1 3, ssDAF-12 act -1, hcDAF12 agonist 4, DAX1 inh-2 2 and hgDAF-12 ag 11*.
Screening CC(=O)Nc1ccc(-c2cc(N)n(-c3ccccc3)n2)cc1 returned DAX1 inh-1 2, ssDAF-12 act -1, hcDAF12 agonist 4, DAX1 inh-2 3.9* and hgDAF-12 ag 11*.
Screening O=C(c1cn(-c2ccccc2)nc1-c1cccnc1)N1CCN(S(=O)(=O)c2ccc(Cl)cc2)CC1 returned DAX1 inh-1 0, ssDAF-12 act -1, hcDAF12 agonist 0, DAX1 inh-2 1 and hgDAF-12 ag 1.
`Cc1cc(Cl)c2oc(C(=O)N(CCO)Cc3ccccc3)c(C)c2c1` gave DAX1 inh-1 8.1*, ssDAF-12 act -1, hcDAF12 agonist 0, DAX1 inh-2 1 and hgDAF-12 ag 0.
`CSC(=NC#N)N1CCN(C(=NC#N)SC)CC1` gave DAX1 inh-1 4.7*, ssDAF-12 act 0, hcDAF12 agonist 0, DAX1 inh-2 -1 and hgDAF-12 ag 1.
O=c1oc2ccccc2n1CCCOc1ccccc1 was read as DAX1 inh-1 2, ssDAF-12 act -1, hcDAF12 agonist 1, DAX1 inh-2 2 and hgDAF-12 ag 11*.
`CCN(CC)C(CNC(=O)CSc1nnnn1-c1ccc(C)c(C)c1)c1ccco1` (centres undefined) gave DAX1 inh-1 -1, ssDAF-12 act -1, hcDAF12 agonist 0, DAX1 inh-2 -2 and hgDAF-12 ag -1.
Screening COc1cc(/C=N/n2cnnc2)ccc1OCC(=O)N1CCOCC1 returned DAX1 inh-1 4.9*, ssDAF-12 act -1, hcDAF12 agonist 0, DAX1 inh-2 0 and hgDAF-12 ag -3.
For COCCNC(=O)c1ccc(CS(=O)(=O)c2ccc(OC)cc2)o1 the results were DAX1 inh-1 5.2*, ssDAF-12 act -1, hcDAF12 agonist 0, DAX1 inh-2 -1 and hgDAF-12 ag -4.
`COc1ccc(CC(=O)NCC2CCCN(Cc3ccc(F)cc3F)C2)cc1` (centres undefined) gave DAX1 inh-1 -1, ssDAF-12 act 0, hcDAF12 agonist 5, DAX1 inh-2 1 and hgDAF-12 ag 12*.
`COC(=O)c1ccc2nc(-c3ccccc3)c(Cc3cccc(Cl)c3)n2c1` gave ssDAF-12 act 1.2*, hcDAF12 agonist 4, DAX1 inh-2 2 and hgDAF-12 ag 9.
For Cn1c2ccccc2c2nnc(NN)nc21 the results were DAX1 inh-1 1, ssDAF-12 act 0, hcDAF12 agonist 5.7*, DAX1 inh-2 1 and hgDAF-12 ag 2.
For Cc1ccc(NC(=O)c2nnn(-c3ccc4c(c3)OCCO4)c2N)cc1 the results were DAX1 inh-1 2, ssDAF-12 act -1, hcDAF12 agonist 0, DAX1 inh-2 1 and hgDAF-12 ag 8.
`N#Cc1c2c(c(Nc3ccc(F)cc3)n3c1nc1ccccc13)CCCC2` gave DAX1 inh-1 0, ssDAF-12 act -1, hcDAF12 agonist -2, DAX1 inh-2 -1 and hgDAF-12 ag 11*.
`C#CCN(CC=C)Cc1ccc(OC)cc1OC` gave ssDAF-12 act -1, hcDAF12 agonist 0, DAX1 inh-2 0 and hgDAF-12 ag -4.
For Clc1ccc2nc(-c3ccc(Cl)nc3)[nH]c2c1 the results were DAX1 inh-1 3, ssDAF-12 act 0, hcDAF12 agonist 3, DAX1 inh-2 0 and hgDAF-12 ag 12*.
COc1ccc(NC(=S)c2ccccc2)cc1 was read as DAX1 inh-1 1, ssDAF-12 act -1, hcDAF12 agonist 1, DAX1 inh-2 2 and hgDAF-12 ag 8.
Screening Cc1ncoc1C(=O)N1CCc2c([nH]c3ccccc23)C1C(C)(C)C (centres undefined) returned DAX1 inh-1 1, ssDAF-12 act 1.0*, hcDAF12 agonist 5.6*, DAX1 inh-2 3 and hgDAF-12 ag 0.
O=C(Nc1nc2ccc(Cl)cc2s1)c1ccc(Br)o1 was read as DAX1 inh-1 1, ssDAF-12 act -1, hcDAF12 agonist 0, DAX1 inh-2 1 and hgDAF-12 ag 6.
COc1ccccc1NC(C)=O was read as DAX1 inh-1 0, ssDAF-12 act -2, hcDAF12 agonist 0, DAX1 inh-2 -1 and hgDAF-12 ag 0.
For CC1CCCC(NC(=O)c2cccc(S(=O)(=O)N3CCCCC3)c2)C1C (centres undefined) the results were DAX1 inh-1 0, ssDAF-12 act -1, hcDAF12 agonist -3, DAX1 inh-2 -2 and hgDAF-12 ag -2.

Source: PubChem (The Scripps Research Institute Molecular Screening Center)
